# Data as given in ChEMBL document CHEMBL1157539, “Thousands of chemical starting points for antimalarial lead identification” (Nature, 2010).
# Key:
# Format in all cases: functional
# [1] = tested on: Plasmodium falciparum; assay: GSK_TCMDC: Inhibition of Plasmodium falciparum 3D7 in whole red blood cells, using parasite LDH activity as an index of growth. Test compounds present at 2uM
# [2] = tested on: Plasmodium falciparum; assay: GSK_TCMDC: Inhibition of Plasmodium falciparum Dd2 in whole red blood cells, using parasite LDH activity as an index of growth. Test compounds present at 2uM
# [3] = tested on: HepG2; assay: GSK_TCMDC: Percent inhibition of human HepG2 cell line. Test compounds present at 10uM.
Structure (SMILES),Inhibition [1] [%],Inhibition [2] [%],Inhibition [3] [%]
Br.Cc1ccc2ccccc2c1CCCON1C(=N)N=C(N)NC1(C)C,95,97,65
CC(C)c1ccc(CN2CCC(NC(=O)c3ccc(-c4ccccc4F)s3)CC2)cc1.O=C(O)C(F)(F)F,81,13,46
Cc1cc(N[C@@H](Cc2ccccc2)C(=O)NC2CCCC2)nc(Nc2ccccc2)n1.O=C(O)C(F)(F)F,100,82,3
CC(C)C(=O)n1ncc2c3c(N)nc(N)nc3ccc21,87,3,0
COC(=O)c1ccc(CCC(C)NCC(O)c2cccc(C(F)(F)F)c2)cc1.Cl (stereo not drawn),99,99,16
CC(C)(C)c1ccc(CN2CCC(CNC(=O)c3cc(-c4cccc(Cl)c4)cs3)C2)cc1.O=C(O)C(F)(F)F (stereo not drawn),100,83,44
Cl.Nc1ccc(-c2cc(Cl)cc(Cl)c2)cc1-c1cc2ccccc2[nH]1,100,97,0
O=C(O)C(F)(F)F.O=S(=O)(NCCN1CCCC1)c1cccc(-c2cccc(CNCCc3cccs3)c2)c1,100,45,30
CC(=O)N1N=C(c2ccc(F)cc2)Sc2c1nc(C1CCCCC1)n2C(C)=O,92,9,4
CCOC(=O)c1c(NC(NC(=O)c2ccc(C(C)(C)C)cc2)C(Cl)(Cl)Cl)sc2c1CCCC2 (stereo not drawn),98,94,1
CCCNC[C@@H](O)[C@H](Cc1ccccc1)NC(=O)c1cc(NCC)cc(N2CCCC2=O)c1,100,76,0
